Source: PubChem BioAssay
Most compounds without a hit are left out; they make up all but 32% or so of the library.
CYP2C19 inh = blocks human cytochrome P450 2C19. P33261. CYP2C19 Supersomes, luciferin-H EGE luminescence, 30 min. inhibition, % at 5 µM. 96,000 compounds, 21% hits. AID 778;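 active = CYP2C19 inhibition above a set limit at 5 µM in the primary screen, cut at about 50% in these data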;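 note: plate controls were negative control wells for no effect and 2.5 mM tranylcypromine positive control for full effect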
CYP2C19 activ = increases human CYP2C19 enzyme activity; recombinant CYP2C19, luciferin-H EGE luminescence; stronger effect = higher value; 0 = fully inhibited enzyme, 1 = untreated enzyme; activation factor at 5 µM; 96,000 tested, under 10 active;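 active = activation factor of at least 2 at 5 µM in the primary screen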;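 note: 0 = wells with 2.5 mM tranylcypromine and 1 = vehicle-only wells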
CYP2C9 activ = activators of human CYP2C9 | recombinant CYP2C9, luciferin-H conversion, luminescence; stronger effect = higher value; factor 1 = untreated enzyme, 0 = blocked | activation factor at 5 µM | P11712 | 96,000 compounds, 1.4% hits | AID 1024;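 active = activation factor of 2 or more for CYP2C9 at a 5 µM dose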;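 note: 0 = sulfaphenazole-blocked wells and 1 = vehicle-only wells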
Target sequence (P11712 whole entry, looked up): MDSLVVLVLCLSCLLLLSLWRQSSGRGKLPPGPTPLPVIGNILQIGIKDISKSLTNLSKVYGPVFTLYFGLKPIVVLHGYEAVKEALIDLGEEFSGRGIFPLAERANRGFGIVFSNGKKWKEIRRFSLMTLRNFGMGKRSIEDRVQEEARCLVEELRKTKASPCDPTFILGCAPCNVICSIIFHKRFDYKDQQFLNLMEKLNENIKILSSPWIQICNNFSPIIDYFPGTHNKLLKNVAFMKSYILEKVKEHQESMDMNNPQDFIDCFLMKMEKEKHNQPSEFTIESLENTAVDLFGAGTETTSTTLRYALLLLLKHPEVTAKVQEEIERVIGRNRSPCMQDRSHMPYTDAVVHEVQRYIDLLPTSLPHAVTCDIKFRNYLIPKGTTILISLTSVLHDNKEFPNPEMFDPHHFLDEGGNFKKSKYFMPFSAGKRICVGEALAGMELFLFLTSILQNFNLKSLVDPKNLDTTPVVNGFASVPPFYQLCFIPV
PostGolgi ctrl = growth of the yeast control strain, post-Golgi counter-screen. efflux-deficient yeast background strain, growth absorbance A615, 16 h. inhibition, % at 10 µM. 98,000 compounds, 5% hits
CYP2C9 inh = blocks human cytochrome P450 2C9; AID 777; 96,000 compounds, 20% hits; CYP2C9 Supersomes, luciferin-H conversion, luminescence; inhibition, % at 5 µM;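 active = blocking of liver enzyme CYP2C9 beyond about 50% at 5 µM, limit read from the data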
PostGolgi yeast = growth inhibition of a yeast mutant, post-Golgi transport screen; 98,000 compounds, 0.9% hits; inhibition, % at 10 µM; AID 739; post-Golgi transport phenotypic cell assay;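 note: yeast cells grown in 1536-well plates; yeast grown about 18 h at 30C before absorbance read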
* = called active by the depositor; / = no result given. Cut-off read from the data, not from the text of the source, unless noted: active = inhibition above about 30%; inactive = the rest.

SMILES | CYP2C19 inh | CYP2C19 activ | CYP2C9 activ | PostGolgi ctrl | CYP2C9 inh | PostGolgi yeast
O=C(CSCc1cccc(CSCC(=O)Nc2ccc3ccccc3c2)n1)Nc1ccc2ccccc2c1 | 81* | 0.2 | 0 | 7 | 99* | -2
C(=N\n1cncn1)/c1ccc(N2CCOCC2)cc1 | 63* | 0.4 | 0.6 | 8 | 39 | 9
Cc1ccc(-c2nnn(CC(=O)Nc3cccc4cccnc34)n2)o1 | 33 | 0.7 | 0.6 | 7 | 39 | -9
CCOC(=O)c1c(CN2CCCCC2)n(C)c2cc(Br)c(OC)cc12 | 12 | 0.9 | 0.7 | 8 | 34 | 2
O=C(CSCC(=O)Nc1ccc2ccccc2c1)NCc1ccccc1 | 19 | 0.8 | 1 | 4 | -2 | 2
COc1ccc(CN2C(=O)CN=C2Nc2cc(C)ccc2C)cc1 | 26 | 0.7 | 0.4 | 4 | 57* | 3
Cc1cc(C)n(-c2ncnc3sc4c(c23)CC(C)CC4)n1 (stereo not given) | 88* | 0.1 | 0.5 | 29 | 49 | -19
COc1cc(CN(C)CCc2ccccc2)ccc1OCc1ccccc1 | 14 | 0.9 | 0.9 | 21 | 12 | 9
CCOC(=O)N1CCN(S(=O)(=O)c2ccc3[nH]c(=O)sc3c2)CC1 | 20 | 0.8 | 1.2 | 11 | -21 | -3
CCc1nn(C(C)C(=O)NCCN2CCN(c3cccc(C)c3C)CC2)c(=O)c2cc3occc3n12 (stereo not given) | 38 | 0.6 | 1.6 | 1 | -57 | 5
CCC(C)NC(=O)C1CCN(S(=O)(=O)c2ccc(OC)cc2)CC1 (stereo not given) | 19 | 0.8 | 1.1 | 0 | -14 | 1
COC(=O)c1ccc(/C=N/OCC(=O)NC2CCCCCCC2)cc1 | 16 | 0.8 | 0.4 | 20 | 65* | 5
O=C(Oc1cc(-c2ccccc2)no1)c1ccc(F)cc1 | -16 | 1.2 | 1.1 | -3 | -10 | 2
O=C(CN1CCN(c2ccccc2)CC1)Nc1ccc(OCc2ccccc2)cc1 | 7 | 0.9 | 0.7 | 48* | 29 | 2
CCCCOC(=O)Nc1ccc(C)c(Cl)c1 | 25 | 0.8 | 0.9 | 17 | 11 | -7
CCOc1ccc2nc(SCC#N)c(C#N)cc2c1 | 11 | 0.9 | 0.3 | -1 | 67* | 0
Nc1nonc1-c1nc2ccccc2n1Cc1ccccc1 | 31 | 0.7 | 1.1 | 42* | -13 | -8
CCOC(=O)Cc1csc(NC(=O)c2c(-c3ccccc3)noc2C)n1 | 82* | 0.2 | 0.2 | 6 | 83* | 6
Cc1cc2c3nonc3ccc2n1C | 22 | 0.8 | 1.1 | -1 | -13 | 2
CC(NC(=O)C1CCC1)c1ccccc1 (stereo not given) | 17 | 0.8 | 1 | 4 | 3 | -2
CCOc1ccc(S(=O)(=O)N2CCCCC2)c2ccccc12 | 45 | 0.5 | 1.5 | 17 | -49 | -4
COC(=O)NCCOC(=O)N(O)c1ccc(Br)cc1 | 68* | 0.3 | 1 | 12 | 2 | -4
Cc1onc(-c2c(F)cccc2Cl)c1C(=O)NCc1cccs1 | 85* | 0.2 | 0.2 | 13 | 84* | 0
COc1ccc(NC(=O)c2c(Nc3ccccc3)sc(C(=O)c3ccc(F)cc3)c2N)cc1 | -23 | 1.2 | 1.3 | 1 | -27 | 0
Cc1cc(C)cc(NS(=O)(=O)c2ccc3[nH]c(=O)[nH]c3c2)c1 | 14 | 0.9 | 1.4 | 1 | -38 | -13
SMILES | CYP2C19 inh | CYP2C19 activ | CYP2C9 activ | PostGolgi ctrl | CYP2C9 inh | PostGolgi yeast
O=c1oc2ccccc2c2c1SC(C(F)(F)F)C2 (stereo not given) | 41 | 0.6 | 0.8 | 9 | 24 | -3
COC(=O)c1ccc(NC(=O)CSc2ccccn2)cc1 | 82* | 0.2 | 0.5 | 9 | 54* | 25
CC(C)Cc1cc(C(=O)Nc2cc(C(F)(F)F)ccc2Cl)no1 | 10 | 0.9 | 2.7* | -5 | -170 | -8
CCN(CC)c1ccc(NC(=O)c2cccc(F)c2)c(C)c1 | 4 | 1 | 1.9 | 18 | -92 | -1
Cc1cc(=O)n2[nH]c(-c3ccc(Cl)cc3)cc2n1 | 75* | 0.2 | 0.8 | 6 | 23 | -3
O=C(Oc1ccccc1)N1CCN(c2ccc(F)cc2)CC1 | 85* | 0.2 | 1.1 | 17 | -8 | 5
CC12CCC(C(=O)NCc3ccc(Cl)cc3)(OC1=O)C2(C)C (stereo not given) | 84* | 0.2 | 0.5 | 4 | 46 | -3
COc1cccc(C2=NOC(C(=O)Nc3cc(OC)c(OC)c(OC)c3)C2)c1 (stereo not given) | 20 | 0.8 | 1.1 | 11 | -8 | -4
O=C(Nc1ccccc1C(=O)OC1CCOC1=O)c1ccco1 (stereo not given) | 0 | 1 | 0.9 | 3 | 12 | 18
CC(C)Nc1nc(NC(C)(C)C)nc(Oc2ccc(=O)n(-c3ccccc3)n2)n1 | 6 | 0.9 | 0.9 | 8 | 11 | 1
Cc1cccc(OCC(=O)Nc2nc3ccc([N+](=O)[O-])cc3s2)c1 | 70* | 0.3 | 0.1 | 12 | 91* | 11
O=C(/C=C/c1ccc(OC2CSC2)cc1)c1ccccc1 | 61* | 0.4 | 0.6 | 8 | 40 | -4
COC(=O)C1=C(C(C)=O)C(c2ccc(C(=O)OC)cc2)n2nnnc2N1 (stereo not given) | 12 | 0.9 | 0.2 | -1 | 83* | -3
CC(C)c1nnc(-c2ccc(Cl)cc2)c(N(C)C)n1 | 33 | 0.7 | 0.9 | 12 | 15 | 0
O=C(CCCC(=O)N(c1ccc2c(c1)OCCO2)C(C(=O)NC1CCCCC1)c1ccc(Cl)cc1)Nc1ccccn1 (stereo not given) | 55* | 0.5 | 0.5 | 3 | 52* | -4
COc1cccc(CNC(=O)C2CCN(S(=O)(=O)N3CCCCC3)CC2)c1 | -5 | 1.1 | 0.9 | 4 | 14 | 1
Cc1noc(C)c1CSCC(=O)N1CCN(c2ccc([N+](=O)[O-])cc2)CC1 | -4 | 1 | 0.9 | 14 | 10 | 0
CC(C)(C)C1CCc2c(sc(NC(=O)C3CCCO3)c2C(N)=O)C1 (stereo not given) | -8 | 1.1 | 0.9 | 60* | 10 | 4
Cc1noc(/C=C/N(C)C)c1S(=O)(=O)N1CCCC(C(=O)NCc2ccc(F)cc2)C1 (stereo not given) | 46 | 0.5 | 0.3 | 2 | 73* | 3
O=C1CCCN1c1ccc(S(=O)(=O)NCCc2ccc(Cl)cc2)cc1 | 80* | 0.2 | 0.2 | 8 | 84* | -3
O=C(c1ccccc1)c1nn(-c2ccc(Cl)cc2)cc1C(=O)c1cc2ccccc2oc1=O | 26 | 0.7 | 0.3 | 12 | 67* | -3
CCOC(=O)c1c(C2CCN(C(=O)OCC)CC2)nc2ccccn12 | 34 | 0.7 | 0.3 | 9 | 72* | -8
CCN1CCN(C(=O)c2cnn3c(C(F)F)cc(-c4ccc(C)cc4)nc23)CC1 | 8 | 0.9 | 0.9 | 8 | 10 | 3
COc1ccc2nc(NC(=S)N(C)C)sc2c1 | 99* | 0 | 0.1 | 9 | 94* | -2
